Shiga toxin inh = A qHTS for Small Molecule Inhibitors of Shiga Toxin; actives 9.2% (n = 290,000); Vero cells, Shiga toxin protein synthesis inhibition reporter; inhibition, % at 38.7 µM; in the data active = inhibition mostly above about 28%, no sharp cut-off; inactive = mostly below about 43%; also: 0% is about no effect
MARV entry inh = qHTS for inhibitors of binding or entry into cells for Marburg Virus; Marburg virus pseudotyped entry inhibition, cell reporter; Potency, µM (series often up to 37.8 µM), for inactives: top-dose activity change, negative = inhibition, usual class: inhibitors; actives 1.8% (n = 300,000); calls by dose curve; tested in HEK293 cells; also: potency is read from the fitted curve at half-maximal effect; % is scaled to controls: 0 for no effect and ±100 for the full control effect
LASV entry inh = qHTS for Inhibitors of binding or entry into cells for Lassa Virus; Lassa virus pseudotype entry inhibition, cell reporter; Potency, µM (top dose mostly 37.9 µM), for the others: top-dose activity change, negative = inhibition, usual class: inhibitors; actives 1.2% (n = 300,000); calls by dose curve; tested in HEK293 cells; also: potency is read from the fitted curve at half-maximal effect; % is scaled to controls: 0 for no effect and ±100 for the full control effect; nearly all actives have a fitted effect of over 50% in size
CHX counter = Cycloheximide Counterscreen for Small Molecule Inhibitors of Shiga Toxin; cell reporter, cycloheximide protein synthesis inhibition counterscreen; max response, %; actives 12% (n = 300,000); AID 2314, 2010; in the data active = max response mostly above about 13%, no sharp cut-off; inactive = mostly below about 14%; also: read at 38.3 µM for the half of the compounds with a filed dose; 0% is about no effect
Pf growth 48h = Primary qHTS for delayed death inhibitors of the malarial parasite plastid, 48 hour incubation. P. falciparum luciferase growth in erythrocytes, 48 h. Potency, µM (doses to about 28.7 µM), inactives show top-dose activity change, negative = inhibition, actives largely listed as inhibitors. actives 5.9% (n = 310,000); also: potency is read from the fitted curve at half-maximal effect; % is scaled to controls: 0 for no effect and ±100 for the full control effect
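Cell-based growth assay: transgenic P. falciparum expressing firefly luciferase, cultured in red cells within RPMI 1640 containing 0.5% w/v Albumax, 24 mM bicarbonate and gentamycin. A drop in luciferase activity indicates inhibition.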
Pf growth 96h = Primary qHTS for delayed death inhibitors of the malarial parasite plastid, 96 hour incubation; P. falciparum luciferase reporter growth, 96 h; Potency, µM (highest dose often 28.7 µM), without a hit: at the highest dose activity change, negative = inhibition, actives largely listed as inhibitors; actives 6.9% (n = 320,000); AID 504834, 2011; also: potency is read from the fitted curve at half-maximal effect; % is scaled to controls: 0 for no effect and ±100 for the full control effect
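P. falciparum expressing integrated firefly luciferase, in erythrocytes at 2% hematocrit, 0.05% parasitemia, incubated with compounds 96 h at 37 C, 5% CO2. Growth inhibition read as loss of luminescence; two-generation exposure targets delayed-death apicoplast inhibitors.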
Active calls of the source: *; ? = inconclusive; · = no result given; [ ] = remark or other dose. Sampled rows, rich in hits. Any-hit rate of the full collection: about 19%. Unless noted, calls follow the shape of the dose curve; as a rule, active = well fitted inhibition curve with a large enough effect; inconclusive = small, poorly fitted or top-dose-only effect, or another doubt; inactive = no such curve, though single readings can be large or run the other way.

SMILES	Shiga toxin inh	MARV entry inh	LASV entry inh	CHX counter	Pf growth 48h	Pf growth 96h
COc1ccc(Cl)cc1NC(=O)C(C)N1CCN(C/C=C/c2ccccc2)CC1 (stereo unspecified)	-6.4	?	?	-1.0	·	11.7µM*
Cc1cc(C(=O)CSc2nnc(-c3ccccc3F)o2)c(C)n1Cc1cccs1	32.0	2.4%	-5.1%	18.7*	10.2%	0.0%
CCCN1CCC(=O)N([C@H](CO)c2ccccc2)CC1	-4.0	·	·	-0.8	30.3%	-34.5%
Cc1ccc(N(CC(=O)NCC2CCCO2)S(=O)(=O)c2ccc(Cl)cc2)cc1C (stereo unspecified)	-9.2	·	·	9.9	?	?
CN1CCN(C(=O)COCc2cc(-c3ccc4c(c3)OCO4)on2)CC1	23.4*	1.5%[46.1 µM]	?	18.1*	32.0%	-11.0%
c1ccc(Cc2nc3ccccc3o2)cc1	54.7	?	23.8%	19.2	·	-14.5%
CCc1ccc(O)c(CNCCNCc2cc(CC)ccc2O)c1	·	·	·	·	6.57µM*	5.86µM*
c1ccc(-c2nc(NCCCn3ccnc3)c3oc4ccccc4c3n2)cc1	-4.9	?	-14.8%	1.4	3.29µM*	2.33µM*
COc1ccc(Nc2nc3ccccc3n3c(N)nnc23)cc1	·	?	-0.6%[46.1 µM]	·	·	·
COc1cc(OC)c(NC(=O)c2cc3c(=O)oc4ccc(C)cc4c3s2)cc1Cl	·	3.3%[46.1 µM]	-1.5%[46.1 µM]	·	·	·
COc1cccc(C(=O)NNc2c3ccccc3nc3ccccc23)c1	-4.4	-7.8%	-3.4%	-2.5	?	11.7µM*
COc1ccc(N=CC=C2OC(C)(C)C(C)(C)O2)cc1OC	23.9	·	·	9.1	-21.7%	-27.2%
Cc1cc(=O)[nH]c(SCCOc2ccc(OC(C)C)cc2)n1	46.9*	-17.7%	?	31.1*	72.3%	1.3%
C[n+]1ccn(CC(=O)c2cccs2)c1	-7.2	21.7%	?	-1.0	-16.9%	?
COc1ccc(C(=O)Nc2cccc3ccccc23)cc1	31.9	16.8%[46.1 µM]	?	20.8*	56.9%	?
O=C(Cc1ccccc1)Nc1cccc(C(=O)O)c1O	11.9	0.2%[46.1 µM]	-5.3%	14.2	19.5%	-4.2%
CSc1ccccc1NC(=O)c1cc(-c2ccco2)on1	55.1*	12.6%[46.1 µM]	-0.5%	18.0*	41.9%	68.6%
COc1cccc(-c2csc(N3CCN(CC(=O)NNC(=O)c4ccc(Cl)cc4)CC3)n2)c1	10.7	-22.1%	18.0%	4.4	16.0%	?
CC1CC(C)(O)CC(C(O)CC2CC(=O)NC(=O)C2)C1=O (stereo unspecified)	·	0.1µM*	0.398µM*	·	·	·
CSc1ccccc1NC(=O)CN(C)C(=O)Cc1c[nH]c2ccccc12	·	·	·	·	-26.7%	?
Cc1ccc(N2CCN(/N=C/c3c(C)nn(-c4ccccc4)c3Cl)CC2)cc1	14.9	5.9%	2.5%	-2.1	-6.7%	?
COc1cccc(-c2cc(C(=O)N3CCCCCC3)no2)c1	54.1*	·	·	37.1*	147.5%	?
CCOC(=O)/C=C1\SCC(=O)N1CC(=O)Nc1ccccc1OC(F)F	-9.5	-5.4%	6.4%	1.1	2.5%	-0.7%[5.75 µM]
O=C(c1ccc(S(=O)(=O)N2CCCC2)cc1)N1CCCCC1	·	8.1%	7.2%	·	35.2%	7.5%
CC1CCN(CCCCOc2ccc(Cl)cc2)CC1	-6.4	7.94µM*	6.3%[46.1 µM]	-1.8	·	6.3%
SMILES	Shiga toxin inh	MARV entry inh	LASV entry inh	CHX counter	Pf growth 48h	Pf growth 96h
c1ccc(CNc2c3c(nc4ccccc24)CCC3)cc1	-3.7	?	?	-1.5	?	-14.2%
COc1ccc(-c2nn3c(C4CCCCC4)nnc3s2)cc1OC	-15.4	-12.2%	?	0.9	·	?
Cc1cccnc1N(C(=O)Nc1ccccc1)C1=NCC(C)(C)S1	89.9	-8.0%	-15.0%	6.6	?	-22.1%
CCOC(=O)c1c(NC(=O)c2ccccc2)sc2c(O)c(CN(CC)CC)ccc12	-5.9	-28.6%	-1.8%	-3.8	1.85µM*	-3.7%
COc1ccc(C(=O)c2coc(-c3ccccc3C(=O)O)c2C(=O)O)cc1	4.6	16.9%	-1.2%	4.7	3.8%	24.7%
CCOCCCN1C(=O)CN(C2CCCCCC2)C(=O)C1c1ccc(OC)cc1 (stereo unspecified)	-2.1	14.4%	-3.8%	-8.0	?	0.828µM*
Cc1cccc(-n2ncc3c(NCCc4ccc(S(N)(=O)=O)cc4)ncnc32)c1	-6.3	·	·	1.0	·	10.4µM*
CC(C)(C)c1ccc(C(=O)N2CCCC2)s1	51.3*	·	·	26.3*	84.9%	33.4%
COC(=O)[C@H](CCSC)NC(=O)N1CCN(c2cccc(C(F)(F)F)c2)CC1	6.9	-5.0%	-23.4%	-2.2	4.5%	·
O=C(O)c1cncc(C#CCC2CCCCC2)c1	89.6*	?	2.9%	77.0*	5.2%	15.6%
CCn1cc(/C=C(\NC(=O)c2ccc(OC)c(OC)c2)C(=O)N2CCN(C)CC2)c2ccccc21	-8.8	·	·	-3.0	?	10.4µM*
CCOC(=O)c1nnsc1NC(=O)Nc1ccc(OC)cc1	-7.1	-0.2%[46.1 µM]	16.8%	-2.7	4.15µM*	27.5%
CCC(C(=O)Nc1ccc(C(=O)OC)cc1)n1c(=O)c(-c2ccccc2NC(C)=O)nc2ccccc21 (stereo unspecified)	·	-1.6%[46.1 µM]	0.3%[46.1 µM]	·	·	·
Cc1nn(C)cc1/C=N/NC(=O)c1ccc2c(c1)OCO2	26.2	11.8%	20.1%	15.5*	31.8%	49.1%
COc1cccc(/C=N\NC(=O)Cn2nnc3ccccc32)c1O	75.5*	?	?	27.1*	-18.1%	27.2%
COc1c(/C=N/NS(=O)(=O)c2ccc(C)cc2)c(CCN(C)C(C)=O)cc2c1OCO2	13.0	·	·	-1.3	3.4%	13.1%
O=C(CN(C(=O)Cn1nnc(-c2cccs2)n1)c1cnc2ccccc2c1)NCC1CCCO1 (stereo unspecified)	24.1	-1.4%	9.7%	1.0	?	14.7µM*
Cc1nnsc1C(=O)NNc1ccc(C(C)C)cc1	59.0*	2.1%[14.2 µM]	-2.2%	39.6*	124.9%	152.1%
COc1cc2oc(-c3ccc(O)cc3)cc(=O)c2c(OC)c1O	28.5	·	·	7.0	?	?
O=C(NCc1ccccc1)c1ccc(S(=O)(=O)NCc2ccco2)cc1	53.2*	-3.8%[46.1 µM]	4.0%	37.8*	10.7%	-11.9%
COc1cccc2cc(C(=O)CS(=O)(=O)c3ccc(C(C)(C)C)cc3)c(=O)oc12	-13.0	·	·	-0.6	21.0%	?
